From PubChem BioAssay (NCATS)
The other results are listed elsewhere or left out. Inconclusive results are not listed. Active and inactive are the calls of the source. Calls follow the shape of the dose curve; as a rule, active = well fitted curve in the direction sought with a large enough effect; inconclusive = small, poorly fitted or top-dose-only effect, or another doubt; inactive = no such curve, though single readings can be large; an effect the other way counts as inactive or inconclusive.

Assays:
[1] = molecular target: DNA polymerase kappa (Homo sapiens) (UniProt Q9UBT6); experiment: qHTS for Inhibitors of Polymerase Kappa: Confirmatory Assay for Cherry-picked Compounds (AID 720501); conditions: purified Pol-kappa, fluorescent strand-displacement substrate
Chain of DNA polymerase kappa (Homo sapiens) (Q9UBT6 whole entry, looked up): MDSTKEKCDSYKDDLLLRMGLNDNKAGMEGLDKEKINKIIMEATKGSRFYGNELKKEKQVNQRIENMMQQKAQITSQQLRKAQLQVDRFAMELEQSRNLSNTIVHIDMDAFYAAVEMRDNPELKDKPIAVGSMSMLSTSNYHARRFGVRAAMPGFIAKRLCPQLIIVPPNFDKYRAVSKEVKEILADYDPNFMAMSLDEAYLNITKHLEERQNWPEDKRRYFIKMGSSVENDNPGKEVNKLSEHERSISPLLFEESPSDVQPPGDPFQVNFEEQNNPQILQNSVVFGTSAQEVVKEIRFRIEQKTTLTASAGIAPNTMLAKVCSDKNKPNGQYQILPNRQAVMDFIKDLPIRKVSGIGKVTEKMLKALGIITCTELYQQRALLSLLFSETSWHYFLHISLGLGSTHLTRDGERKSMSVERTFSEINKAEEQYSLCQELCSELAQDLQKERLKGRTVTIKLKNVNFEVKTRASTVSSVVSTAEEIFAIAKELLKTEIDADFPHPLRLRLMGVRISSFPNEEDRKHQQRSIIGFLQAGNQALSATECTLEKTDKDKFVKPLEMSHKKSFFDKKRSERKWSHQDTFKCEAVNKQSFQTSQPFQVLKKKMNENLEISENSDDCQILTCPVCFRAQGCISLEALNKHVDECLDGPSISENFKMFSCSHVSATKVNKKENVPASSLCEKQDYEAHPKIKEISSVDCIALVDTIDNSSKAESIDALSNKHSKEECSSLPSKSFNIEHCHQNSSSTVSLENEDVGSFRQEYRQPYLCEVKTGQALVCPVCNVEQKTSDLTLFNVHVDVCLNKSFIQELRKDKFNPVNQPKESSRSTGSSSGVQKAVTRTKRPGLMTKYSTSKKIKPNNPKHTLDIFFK
Method in brief: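 10 nM human Pol-kappa was preincubated with compound 15 min at room temperature, then 50 nM (final) primer/template substrate with TAMRA-labeled reporter strand and BHQ-2-labeled template added. Fluorescence (Ex 525, Em 598 nm) read at 0 and 10 min.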

[2] = molecular target: DNA polymerase eta (Homo sapiens) (UniProt Q9Y253); experiment: qHTS for Inhibitors of Polymerase Eta: Confirmatory Assay for Cherry-picked Compounds (AID 720502); conditions: Pol eta primer extension, TAMRA/BHQ fluorescence, 10 min
Chain of DNA polymerase eta (Homo sapiens) (Q9Y253 whole entry, looked up): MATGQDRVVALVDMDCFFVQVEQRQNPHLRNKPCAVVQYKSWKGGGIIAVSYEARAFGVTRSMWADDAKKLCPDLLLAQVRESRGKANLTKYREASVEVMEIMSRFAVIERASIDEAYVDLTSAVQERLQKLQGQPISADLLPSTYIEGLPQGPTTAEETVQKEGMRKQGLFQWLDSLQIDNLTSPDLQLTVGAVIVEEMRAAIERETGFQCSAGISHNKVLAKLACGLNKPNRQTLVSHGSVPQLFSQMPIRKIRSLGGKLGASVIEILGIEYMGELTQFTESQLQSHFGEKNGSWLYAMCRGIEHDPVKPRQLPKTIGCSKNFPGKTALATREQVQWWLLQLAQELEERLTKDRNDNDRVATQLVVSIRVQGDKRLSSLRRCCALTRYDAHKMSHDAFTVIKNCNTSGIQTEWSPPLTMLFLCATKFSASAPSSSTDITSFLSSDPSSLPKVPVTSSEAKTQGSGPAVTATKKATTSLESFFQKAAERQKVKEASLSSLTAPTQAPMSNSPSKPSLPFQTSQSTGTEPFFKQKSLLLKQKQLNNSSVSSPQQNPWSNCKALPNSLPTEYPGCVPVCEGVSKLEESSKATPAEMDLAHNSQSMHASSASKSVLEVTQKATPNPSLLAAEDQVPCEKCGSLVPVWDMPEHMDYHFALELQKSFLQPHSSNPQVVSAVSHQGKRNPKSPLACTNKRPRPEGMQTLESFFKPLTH
Method in brief: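 Pol eta 10 nM; substrate 50 nM final (unlabeled primer, TAMRA reporter, BHQ-2 template); preincub. 15 min RT; reads t=0 and t=10 min at ex525/em598.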

[3] = molecular target: Bifunctional 3'-5' exonuclease/ATP-dependent helicase WRN (Homo sapiens) (UniProt Q14191); experiment: qHTS for Inhibitors of WRN Helicase: Confirmatory Assay for Cherry-picked Compounds. (AID 720497); conditions: WRN helicase DNA unwinding, fluorescence kinetic; series mostly up to 57.1 µM; also: nearly all actives have a fitted effect of over 65% in size
Chain of Bifunctional 3'-5' exonuclease/ATP-dependent helicase WRN (Homo sapiens) (Q14191 whole entry, looked up): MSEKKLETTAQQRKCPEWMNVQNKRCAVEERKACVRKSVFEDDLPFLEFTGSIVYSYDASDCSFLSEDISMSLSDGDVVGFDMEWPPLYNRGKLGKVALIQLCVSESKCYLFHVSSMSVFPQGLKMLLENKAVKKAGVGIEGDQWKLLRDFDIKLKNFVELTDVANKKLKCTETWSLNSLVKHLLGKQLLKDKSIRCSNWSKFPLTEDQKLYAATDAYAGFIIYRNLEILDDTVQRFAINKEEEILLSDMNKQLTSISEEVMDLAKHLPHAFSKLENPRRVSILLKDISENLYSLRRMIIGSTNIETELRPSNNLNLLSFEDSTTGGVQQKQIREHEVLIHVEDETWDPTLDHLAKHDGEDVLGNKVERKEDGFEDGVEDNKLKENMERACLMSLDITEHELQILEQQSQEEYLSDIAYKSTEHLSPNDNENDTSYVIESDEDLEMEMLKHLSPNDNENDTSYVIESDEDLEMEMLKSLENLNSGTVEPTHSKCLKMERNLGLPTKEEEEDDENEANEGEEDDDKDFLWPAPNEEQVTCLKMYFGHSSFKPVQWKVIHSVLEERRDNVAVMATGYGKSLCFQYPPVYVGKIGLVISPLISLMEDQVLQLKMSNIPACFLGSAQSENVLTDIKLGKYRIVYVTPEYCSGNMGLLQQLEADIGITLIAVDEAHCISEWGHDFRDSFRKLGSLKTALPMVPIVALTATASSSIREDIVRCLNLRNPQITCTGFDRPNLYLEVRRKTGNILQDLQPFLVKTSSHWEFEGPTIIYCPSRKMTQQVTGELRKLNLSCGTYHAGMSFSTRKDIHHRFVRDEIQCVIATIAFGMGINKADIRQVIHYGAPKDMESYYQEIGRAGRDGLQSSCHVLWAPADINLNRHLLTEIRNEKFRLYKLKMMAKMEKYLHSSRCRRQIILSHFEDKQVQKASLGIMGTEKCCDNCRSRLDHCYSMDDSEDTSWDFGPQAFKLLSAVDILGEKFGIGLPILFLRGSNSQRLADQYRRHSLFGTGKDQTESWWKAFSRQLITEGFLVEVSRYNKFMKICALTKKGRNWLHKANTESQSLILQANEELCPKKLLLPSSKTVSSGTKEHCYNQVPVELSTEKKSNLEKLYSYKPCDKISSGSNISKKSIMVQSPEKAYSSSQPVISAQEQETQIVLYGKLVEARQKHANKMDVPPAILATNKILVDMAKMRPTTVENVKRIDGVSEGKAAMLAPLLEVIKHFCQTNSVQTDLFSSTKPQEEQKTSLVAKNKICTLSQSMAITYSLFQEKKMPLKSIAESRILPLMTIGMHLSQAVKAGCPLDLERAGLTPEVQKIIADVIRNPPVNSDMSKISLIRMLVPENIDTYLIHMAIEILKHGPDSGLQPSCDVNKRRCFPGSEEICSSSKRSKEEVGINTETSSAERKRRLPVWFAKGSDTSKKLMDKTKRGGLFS
Method in brief: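 Helicase activity is tracked as a kinetic fluorescence signal (excitation 525 nm, emission 598 nm) after 100 nM forked duplex DNA and 2 mM ATP are added to 20 nM WRN that has been preincubated 15 min with compound at room temperature.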

[4] = molecular target: RecQ-like DNA helicase BLM (Homo sapiens) (UniProt P54132); experiment: qHTS for Inhibitors of WRN Helicase: BLM Helicase Counterscreen for WRN Inhibitors (AID 720503); conditions: Recombinant BLM helicase DNA unwinding, red fluorescence; series mostly up to 57.1 µM; also: nearly all actives have a fitted effect of over 60% in size
Method in brief: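 Reactions were started with 100 nM DNA substrate and 2 mM ATP (final) after compound and 1 nM BLM stood 15 min at room temperature in Tris-HCl pH 8.0 buffer with NaCl, MgCl2, DTT and Tween-20. Two red-fluorescence reads 15 min apart were normalized against DMSO and no-enzyme wells.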

[5] = molecular target: DNA polymerase iota (Homo sapiens) (UniProt Q9UNA4); experiment: qHTS for Inhibitors of Polymerase Iota: Confirmatory Assay for Cherry-picked Compounds (AID 720496); conditions: Pol iota primer extension, TAMRA/BHQ fluorescence
Chain of DNA polymerase iota (Homo sapiens) (Q9UNA4 whole entry, looked up): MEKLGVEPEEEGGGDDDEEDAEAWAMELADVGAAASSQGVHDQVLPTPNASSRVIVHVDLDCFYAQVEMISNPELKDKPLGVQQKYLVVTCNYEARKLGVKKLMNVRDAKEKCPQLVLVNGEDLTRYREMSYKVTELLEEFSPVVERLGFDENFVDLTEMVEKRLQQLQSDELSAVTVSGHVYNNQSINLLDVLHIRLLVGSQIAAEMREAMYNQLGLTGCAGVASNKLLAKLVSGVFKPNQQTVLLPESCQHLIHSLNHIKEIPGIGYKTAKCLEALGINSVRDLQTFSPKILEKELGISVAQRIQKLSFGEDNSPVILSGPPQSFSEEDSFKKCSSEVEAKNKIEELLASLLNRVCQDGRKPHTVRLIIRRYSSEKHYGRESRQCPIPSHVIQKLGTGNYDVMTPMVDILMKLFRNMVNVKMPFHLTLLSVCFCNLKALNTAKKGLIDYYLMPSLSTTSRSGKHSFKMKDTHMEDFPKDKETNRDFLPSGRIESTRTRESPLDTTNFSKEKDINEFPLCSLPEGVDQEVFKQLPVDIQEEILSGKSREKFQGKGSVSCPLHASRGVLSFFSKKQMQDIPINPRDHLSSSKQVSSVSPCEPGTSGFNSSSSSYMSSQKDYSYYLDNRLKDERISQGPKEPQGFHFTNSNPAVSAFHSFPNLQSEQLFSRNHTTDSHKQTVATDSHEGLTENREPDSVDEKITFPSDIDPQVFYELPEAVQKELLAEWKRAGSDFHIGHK
Method in brief: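 Step 1: 10 nM Pol iota with compound, 15 min, room temperature. Step 2: 50 nM final quenched DNA substrate added. Step 3: fluorescence (ex 525, em 598 nm) read at 0 and after 10 min.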
Potency is read from the fitted curve at half-maximal effect.

SMILES: CCOc1ccccc1/C=c1\sc2nc(-c3ccco3)nn2c1=O
- Potency [1]: 47.4 µM (active)
- Potency [2]: 60.1 µM (active)

SMILES: CN1CCN(S(=O)(=O)c2cccc(C(=O)Nc3sccc3C#N)c2)CC1
- Potency [3]: 24.1 µM (active)

SMILES: O=C(Cc1ccc(S(=O)(=O)N2CCCC2)s1)NC1CCCCCC1
- Potency [2]: 60.1 µM (active)

SMILES: Cc1ccc(-c2nc(SCc3ccc(Br)cc3)n3[nH]c(=O)cc3n2)cc1
- Potency [3]: 13.6 µM (active)
- Potency [1]: 16.8 µM (active)
- Potency [4]: 4.82 µM (active)

SMILES: C=C(C)C(=O)O[C@H]1C/C(C)=C\C(=O)/C=C(\C)[C@H](O)[C@@H]2OC(=O)C(=C)[C@@H]21
- Potency [2]: 75.7 µM (active)

SMILES: O=C(N/N=C/c1ccco1)c1ccc(C(=O)N/N=C/c2ccco2)o1
- Potency [5]: 42.3 µM (active)
- Potency [2]: 53.6 µM (active)
